# Assay results: PubChem BioAssay (EPA / NIEHS)
# Several values for one entry are separate records, joined by “and”; a condition that tells them apart may be missing. Equal values may be shown once. Activity calls are given as the source filed them. Rule for the calls: active = hit-call score of the fitted dose curve at least 0.9, where 1 is the maximum; inactive = score below 0.9.
# Read-out: Intercellular Adhesion Molecule 1 (ICAM1), ICAM1 (gene 3383)
# Assay: BSK_3C_ICAM1: BioMAP Diversity Plus: 3C Assay for Intercellular Adhesion Molecule 1 (ICAM1) Biomarker Activity (AID 2283003)
# Settings: primary human endothelial cells (HUVEC); actives raise or lower the signal
# Procedure: BSK_3C is a cell-based, multiplexed-readout assay that uses umbilical vein endothelium, a human vascular primary cell, with measurements taken at 24 hours after chemical dosing in a 96-well plate.BSK_3C_ICAM1 is an assay component measured in the BSK_3C assay. It measures ICAM-1 antibody related to regulation of gene expression using ELISA technology.Data from the assay component BSK_3C_ICAM1 was analyzed into 1 assay endpoint. This assay endpoint, BSK_3C_ICAM1, was analyzed with bidirectional fitting relative to DMSO as the negative control and baseline of activity. Using a type of binding reporter, gain or loss-of-signal activity can be used to understand changes in the signaling as they relate to the gene ICAM1. Furthermore, this assay endpoint can be referred to as a primary readout, because this assay has produced multiple assay endpoints where this one serves a signaling function. To generalize the intended target to other relatable targets, this assay endpoint is annotated to the cell adhesion molecules intended target family, where the subfamily is Immunoglobulin CAM.
# The levels of cell surface (or secreted, indicated by the prefix "s") biomarker endpoints were measured by ELISA. Overt cytotoxicity to cells in confluent adherent cultures (all systems other than the BT system) was assessed by measuring total protein levels using sulforhodamine B (SRB) staining in parallel cultures at the time of biomarker measurements, indicated as SRB endpoints. For proliferation assays for adherent cell types, individual cell types are cultured at sub-confluence and relative cell numbers quantified by SRB staining at time points optimized for each system (48 h: 3C and CASM3C systems; 72 h: BT and HDF3CGF systems; 96 h: SAg system). SRB was performed by staining cells with 0.1% SRB after fixation with 10% TCA and reading wells at 560 nm.Viability and proliferation of PBMC (T cells) was quantified by Alamar Blue reduction for the SAg and BT systems. For PBMC viability (referred to as PBMC Cytotoxicity within the assay endpoint names), cells were plated (75,000/well in a 96-well plate) and then chemical samples added for 1 h before addition of activators, SEB and TSST-1 (20 ng/mL final concentration each). Cells were incubated for 90 h. Then, Alamar Blue (20 uL/well) (Invitrogen, Cat DAL1100) was added for 6 h, and the plates were read with a fluorescence microplate reader at 546/580 nm (excitation/emission). For PBMC proliferation, cells were plated and activated as above but incubated for only 16 h prior to addition of Alamar Blue. Plates were read after 6 h.
SMILES,outcome,AC50
OCC(O)CC(F)(F)C(F)(F)C(F)(F)C(F)(F)F (stereo not given),inactive,
Nc1cc([N+](=O)[O-])cc(Cl)c1O,inactive,
CO[Si](C)(CCC(F)(F)C(F)(F)C(F)(F)C(F)(F)C(F)(F)C(F)(F)F)OC,inactive,
C[Si](Cl)(Cl)CCC(F)(F)C(F)(F)C(F)(F)C(F)(F)C(F)(F)C(F)(F)F,inactive,
C=CC(=O)OCC(F)(F)C(F)(F)C(F)(F)COC(=O)C=C,,46.5 µM (active)
FC(F)(F)C(F)(F)C(F)(F)CC1CO1 (stereo not given),inactive,
CNS(=O)(=O)C(F)(F)C(F)(F)C(F)(F)C(F)(F)C(F)(F)C(F)(F)C(F)(F)C(F)(F)F,inactive,
CCOC(C=C(C)CCC=C(C)C)OCC,,34.5 µM (active)
O=C(O)C(F)(F)OC(F)(F)C(F)(F)OC(F)(F)C(F)(F)OC(F)(F)F,inactive,
OC(O)C(F)(F)C(F)(F)F,inactive,
C=CC(=O)OCC(F)(F)C(F)(F)C(F)(F)C(F)(F)C(F)(F)C(F)(F)C(F)(F)C(F)F,inactive,
Brc1nc2ccccc2s1,inactive,
C[C@]12CC[C@H]3C(=CCc4cc(O)ccc43)[C@@H]1CCC2=O,inactive,
Cc1cnccn1,inactive,
O=C(O)CCC(F)(F)C(F)(F)C(F)(F)F,inactive,
CCN=C1C=CC(=C(c2ccc(N(CC)CC)cc2)c2ccc(N(CC)CC)cc2)c2ccccc21,,3.69 µM (active) and 3.76 µM (active)
OCC(F)(F)C(F)(F)C(F)(F)C(F)(F)C(F)(F)C(F)(F)C(F)(F)C(F)(F)CO,inactive,
CCOC(=O)CC(=O)C(F)(F)C(F)(F)F,inactive,
O=C1C=CC(=O)N1c1ccc(Cc2ccc(N3C(=O)C=CC3=O)cc2)cc1,,9.7 µM (active)
O=C(O)C(F)(F)C(F)(F)C(F)(F)C(=O)O,inactive,

SMILES,outcome,AC50
Cc1cc(O)c(C(C)(C)C)cc1C(C)(C)C,,8.46 µM (active)
CC1=CC2C3C=CC(C3)C2C1C (stereo not given),inactive,
FC(F)(F)C(F)(F)C(F)(F)C(F)(F)C(F)(F)C(F)(F)CC[Si](Cl)(Cl)Cl,inactive,
O=S(=O)(Cl)C(F)(F)C(F)(F)C(F)(F)C(F)(F)C(F)(F)C(F)(F)C(F)(F)C(F)(F)F,inactive,
Cc1ccc(O)c(-n2nc3ccccc3n2)c1,inactive,
NC(=O)C(F)(F)C(F)(F)C(F)(F)F,inactive,
OCC(F)(F)C(F)(F)C(F)(F)CO,inactive,
O=C(F)C1(F)C(F)(F)C(F)(F)C(F)(F)C(F)(F)C1(F)F,inactive,
O=C(O)C(F)(F)C(F)(F)C(F)(F)C(F)(F)C(F)(F)C(F)(F)C(F)F,inactive,
NS(=O)(=O)C(F)(F)C(F)(F)C(F)(F)C(F)(F)C(F)(F)C(F)(F)F,inactive,
NC(O)(C(F)(F)F)C(F)(F)F,inactive,
O=C(O)C(F)(F)C(F)(F)C(F)(F)OC(F)(C(F)(F)F)C(F)(F)F,inactive,
NCC(F)(F)C(F)(F)C(F)(F)C(F)(F)C(F)(F)C(F)(F)F,inactive,
FC(F)(F)C(F)(F)C(F)(F)C(F)(F)C(F)(F)C(F)(F)C(F)(F)CCI,inactive,
OCCCC(F)(F)C(F)(F)C(F)(F)C(F)(F)C(F)(F)C(F)(F)C(F)(F)C(F)(F)F,,22.4 µM (active) and 45.5 µM (active)
Cc1ccc(S(=O)(=O)C(I)I)cc1,,3.35 µM (active)
NC(=O)C(F)(F)C(F)(F)C(F)(F)C(F)(F)C(N)=O,inactive,
C=CC(=O)OCCC(F)(F)C(F)(F)C(F)(F)C(F)(F)F,inactive,
O=S(=O)(O)CCC(F)(F)C(F)(F)C(F)(F)C(F)(F)C(F)(F)C(F)(F)C(F)(F)C(F)(F)F,inactive,
C=C(C)C(=O)OCC(F)(F)C(F)(F)C(F)(F)C(F)F,inactive,
